Experimental data: PubChem BioAssay AID1159580 (chemical genetic matrix, 2015)
Values joined by “and” are separate entries in the source; they are usually repeats but may differ in a detail not shown here. Identical values can stand only once. Among all 5,500 compounds or so, about 2,000 (36%) were called active. Not shown: some 18% with an inconclusive outcome. No stated cut-off is given here; in the data, active means normalized growth mostly below about 0.91 (no sharp cut-off); inconclusive means no clear call, values can overlap the other calls; inactive means mostly above about 0.92. The list shows a part of the results.

Test: chemical genetic growth profiling, strain panel (AID 1159580);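 further: tested at 20 µM; growth read once vehicle control cultures reached saturation at 30 °C; 1 = growth at the plate median or of vehicle wells; lower values mean less growth of the strain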
Conditions: S. cerevisiae deletion strains, growth OD

Measured: normalized growth

S=c1nc[nH]c2nc[nH]c12
inactive: locus YAL013W, strain DEP1, active compounds read low 0.996 | locus YAL021C, strain ccr4, active compounds read low 1.02 | locus YAL026C, strain drs2, active compounds read low 0.991 | locus YAL030W, strain snc1, active compounds read low 1.02 | locus YBL061C, strain skt5, active compounds read low 1.02 | locus YBR009C, strain hhf1, active compounds read low 0.997 | locus YBR021W, strain FUR4, active compounds read low 0.997 | locus YBR023C, strain chs3, active compounds read low 1.02 | locus YBR171W, strain sec66, active compounds read low 0.976 | locus YBR229C, strain ROT2, active compounds read low 1 | locus YBR231C, strain swc5, active compounds read low 1.02 | locus YBR279W, strain paf1, active compounds read low 1 | locus YCL011C, strain gbp2, active compounds read low 0.972 | locus YCL016C, strain dcc1, active compounds read low 1.01 | locus YCL029C, strain bik1, active compounds read low 0.976 | locus YCL069W, strain vba3, active compounds read low 0.964 | locus YCR088W, strain abp1, active compounds read low 0.977 | locus YDL005C, strain med2, active compounds read low 0.988 | locus YDL035C, strain GPR1, active compounds read low 1 | locus YDL040C, strain nat1, active compounds read low 1.02 | locus YDL074C, strain BRE1, active compounds read low 1 | locus YDL101C, strain DUN1, active compounds read low 0.996 | locus YDL134C, strain PPH21, active compounds read low 1.01 | locus YDL185W, strain tfp1, active compounds read low 0.964 | locus YDL192W, strain arf1, active compounds read low 0.974 | locus YDR001C, strain nth1, active compounds read low 0.972 | locus YDR069C, strain doa4, active compounds read low 1.02 | locus YDR101C, strain arx1, active compounds read low 1 | locus YDR137W, strain rgp1, active compounds read low 1.02 | locus YDR150W, strain NUM1, active compounds read low 0.999 | locus YDR159W, strain sac3, active compounds read low 0.985 | locus YDR162C, strain NBP2, active compounds read low 0.996 | locus YDR195W, strain ref2 0.992 | locus YDR297W, strain sur2, active compounds read low 1.02 | locus YDR318W, strain mcm21, active compounds read low 0.977 | locus YDR334W, strain swr1, active compounds read low 1.05 | locus YDR335W, strain msn5, active compounds read low 1.01 | locus YDR388W, active compounds read low 0.999 | locus YDR392W, strain spt3, active compounds read low 1.01 | locus YDR502C, strain sam2, active compounds read low 0.991 | locus YEL003W, strain gim4, active compounds read low 0.963 | locus YEL037C, strain rad23, active compounds read low 0.977 | locus YEL061C, strain CIN8 (second series), active compounds read low 0.992 | locus YEL061C, strain CIN8, active compounds read low 0.991 | locus YER015W, strain faa2, active compounds read low 1.01 | locus YER016W, strain bim1, active compounds read low 1 | locus YER110C, active compounds read low 0.969 | locus YER111C, strain swi4, active compounds read low 0.966 | locus YER155C, strain BEM2 (second series), active compounds read low 0.963 | locus YER155C, strain BEM2, active compounds read low 0.99 | locus YER167W, strain BCK2, active compounds read low 0.987 | locus YFR010W, strain ubp6, active compounds read low 0.987 | locus YGL078C, strain dbp3, active compounds read low 0.984 | locus YGL086W, strain mad1, active compounds read low 1.01 | locus YGL167C, strain pmr1, active compounds read low 1.01 | locus YGL173C, strain kem1, active compounds read low 1 | locus YGL227W, strain vid30, active compounds read low 0.975 | locus YGL240W, strain doc1, active compounds read low 1.01 | locus YGL248W, strain PDE1, active compounds read low 0.995 | locus YGL253W, strain hxk2, active compounds read low 1.02 | locus YGR078C, strain PAC10, active compounds read low 1 | locus YGR135W, strain pre9, active compounds read low 0.941 | locus YGR252W, strain gcn5, active compounds read low 0.979 | locus YHR013C, strain ard1, active compounds read low 1.06 | locus YHR027C, strain rpn1, active compounds read low 1.01 | locus YHR030C, strain SLT2, active compounds read low 0.999 and 1.02 | locus YHR079C, strain IRE1 (second series), active compounds read low 0.983 | locus YHR079C, strain IRE1, active compounds read low 1 | locus YHR094C, strain hxt1, active compounds read low 0.987 | locus YHR129C, strain ARP1, active compounds read low 1 | locus YHR142W, strain chs7, active compounds read low 0.999 | locus YHR200W, strain rpn10, active compounds read low 0.98 | locus YIL066C, strain RNR3, active compounds read low 1 | locus YIL073C, strain SPO22, active compounds read low 0.934 | locus YIL125W, strain kgd1, active compounds read low 0.994 | locus YIR030C, strain dcg1, active compounds read low 0.974 | locus YJL092W, strain hpr5, active compounds read low 0.986 | locus YJL095W, strain BCK1 (second series), active compounds read low 1.01 | locus YJL095W, strain BCK1, active compounds read low 0.983 and 1.02 | locus YJL115W, strain asf1, active compounds read low 0.972 | locus YJL129C, strain trk1, active compounds read low 0.97 | locus YJL134W, strain LCB3, active compounds read low 0.984 | locus YJL154C, strain vps35, active compounds read low 0.967 | locus YJL164C, strain tpk1, active compounds read low 0.988 | locus YJL166W, strain qcr8, active compounds read low 1.01 | locus YJL168C, strain set2, active compounds read low 0.989 | locus YJL187C, strain SWE1 (second series), active compounds read low 0.997 | locus YJR043C, strain POL32, active compounds read low 1 | locus YJR066W, strain TOR1, active compounds read low 0.975
